# From PubChem
# GPR151 ag: activates the human receptor GPR151; Q8TDV0; PathHunter beta-arrestin GPR151 cells, luminescence; activation, % at 11.2 µM; 650,000 tested, 1% active; AID 1508602; in the data active means activation above about 4.9%;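 further: 0% = median of compound wells and 100% = cells with positive control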
# FBW7 act: activators of human E3 ligase FBW7; Q969H0; AlphaScreen FBW7–phospho-cyclin E peptide binding, activator screen; normalized activity (activation), % at 26.1 µM; 650,000 tested, 0.13% active; AID 1259310; in the data active means normalized activity above about 1.9%;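 further: purified mutant Fbw7 with reduced substrate affinity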
# TEAD-YAP block: TEAD-YAP interaction inhibition; HEK-TIYL cells, TEAD-Gal4/YAP UAS-luciferase luminescence; AID 1259422; 640,000 tested, 1.4% active; inhibition, % at 9.12 µM; in the data active means inhibition above about 32%;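 further: 0% = median of test compound wells and 100% = reference inhibitor wells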
# MITF primary: human MITF inhibition, primary screen; inhibition, % at 2.6 µM; AID 1259374; O75030; 650,000 tested, 0.91% active; AlphaScreen MITF homodimerization, bead proximity signal; in the data active means inhibition above about 50%;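 further: 0% = vehicle wells with protein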
# Target sequence (O75030 whole entry, looked up): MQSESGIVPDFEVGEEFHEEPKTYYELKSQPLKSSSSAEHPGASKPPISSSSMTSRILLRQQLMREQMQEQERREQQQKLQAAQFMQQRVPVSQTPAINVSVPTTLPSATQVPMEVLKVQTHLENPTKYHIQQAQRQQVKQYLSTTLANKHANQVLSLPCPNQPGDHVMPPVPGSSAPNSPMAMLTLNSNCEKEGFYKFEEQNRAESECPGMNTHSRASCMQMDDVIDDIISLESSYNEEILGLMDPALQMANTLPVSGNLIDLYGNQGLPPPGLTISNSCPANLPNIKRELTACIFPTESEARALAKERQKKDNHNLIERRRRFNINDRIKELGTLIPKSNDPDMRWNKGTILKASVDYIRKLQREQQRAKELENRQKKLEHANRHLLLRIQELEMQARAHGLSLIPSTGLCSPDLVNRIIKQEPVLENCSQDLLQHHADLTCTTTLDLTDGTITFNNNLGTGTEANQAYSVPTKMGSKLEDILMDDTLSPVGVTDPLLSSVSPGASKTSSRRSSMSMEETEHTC
# The depositor's hits bear a star; ! = repeats disagree. Only some compounds are listed: those with a hit (about 3.5% of all), similar ones and a draw of the others.
SMILES,GPR151 ag,FBW7 act,TEAD-YAP block,MITF primary
Cc1cc(NC(=O)CSc2nnc(-c3ccco3)c(-c3ccco3)n2)no1,0,0,32*,25
CC(C)c1nnc(NC(=O)c2ccc(C(=O)C(=O)c3ccccc3)cc2)s1,0,0,0,22
CC(=O)c1cccc(-c2nc(NCc3nc4ccccc4[nH]3)c3ncn(C(C)C)c3n2)c1,2,0,67*,-1
Cc1ccc(S(=O)(=O)Nc2ccc(Br)cc2C(=O)c2ccccc2)cc1,-1,0,1,-7
Cc1ccnc(NC(c2cccc(O)c2)c2ccc3ccc(C)nc3c2O)c1 (configuration not stated),0,0,13,5
O=C(O)c1c(CNC2CCCC2)c2ccccc2n1Cc1ccccc1Cl,-1,0,3,3
COc1ccc(CCN2C(=O)CCC2CCNCc2ccncc2)cc1OC (configuration not stated),0,1,6,8
Cc1cc(NCCOc2ccccc2)nc(N2CCc3ccccc3C2)n1,0,0,0,-5
CCOc1ccc(/C=C(/C#N)C(=O)Nc2ccc(O)cc2)cc1OCC,0,0,15,-2
CCn1c2ccccc2c2cc(CN3CCN(C(=O)c4ccccc4)CC3)ccc21,0,0,-1,23
c1cncc(Nc2nc(NCCN3CCOCC3)c3ncn(C4CCCCC4)c3n2)c1,-1,0,42*,-2
Cc1cc(Nc2ccc(Cl)cc2)nc(-n2nc(C)cc2C)n1,1,0,47*,4
NC(=O)c1ccc(-c2nc(NCCCN3CCCC3=O)c3ncn(-c4ccsc4)c3n2)cc1,0,0,49*,3
COc1ccccc1-c1cc(C(=O)Nc2cc(C)nn2-c2ccccc2)no1,-1,0,34*,4
CCN=C(NCC)SC1CC(=O)N(c2cccc(C)c2)C1=O (configuration not stated),0,0,4,6
COc1ccc(S(=O)(=O)N2CCN(Cc3ccccc3F)CC2)cc1,1,0,5,7
COc1ccccc1CNC(=O)c1nn(C)c2c1COc1ccccc1-2,0,0,-15,8
COc1nc(NCc2nc3ccccc3[nH]2)nc(Nc2ncccn2)n1,-1,0,9,11
Cc1cc2c(cc(C(=O)NCCc3ccccc3)n2C)s1,-8,0,58*,5
COC(=O)c1cc2sccc2n1CC(=O)Cc1ccc(OC)cc1OC,-1,0,50*,14
O=C(O)c1ccc([C@@H]2Nc3ccc(F)cc3[C@@H]3C=CC[C@@H]32)cc1,-1,-1,4,66*
Cc1ccc(OCC(=O)Nc2nccs2)c(Br)c1,-9,0,98*,0
Cc1cnc(N2CCc3ccccc3C2)nc1NCc1cccc(C(F)(F)F)c1,-2,0,-2,2
CCC(C(=O)Nc1ccc(F)cc1F)n1c2ccccc2c2nc(=O)cc(C)n21 (configuration not stated),-1,0,-5,-10
Cc1ccc(C(=O)Nc2ccc(C)c(C)c2)cc1,-3,0,67*,-14
SMILES,GPR151 ag,FBW7 act,TEAD-YAP block,MITF primary
COc1ccc(NC(=O)C(=O)NCC2CCCN2S(=O)(=O)c2ccc(C)cc2)cc1 (configuration not stated),2,0,61*,-15
O=C1N[C@@H](COCc2ccccc2)C(=O)N2CCN(C(=O)OCc3ccccc3)C[C@H]12,0,0,3,-8
OCc1ccccc1NC(=S)NCc1ccccc1,0,0,-2,-2
CN(C)S(=O)(=O)c1ccc(C(=O)Nc2ccc(Cc3ccncc3)cc2)cc1,1,0,22,-5
COc1ccc(Br)cc1C(=O)NC(=S)Nc1ccc2c(c1)C(=O)N(C)C2=O,1,0,-3,13
CC(C)n1cnc2c(NCc3nc4ccccc4[nH]3)nc(Nc3ccccc3)nc21,-1,0,64*,-5
Cc1ncc(CO)c(CNc2cccc(C(F)(F)F)c2)c1O,0,0,-12,3
C/C(=N/NC(=O)c1cccc(Br)c1)c1ccccc1O,0,0,-22,-11
COc1ccc(CN2CCN(C)CC2)cc1OCc1ccccc1,0,0,-14,8
CCN(CC)CCNc1cc(N2CCOCC2)c2noc3c2c1C(=O)c1ccccc1-3,0,-1,-56,37
CCOC(=O)c1[nH]c(C)c(C(=O)Nc2cccc(Cl)c2)c1C,0,0,46*,-22
CN(C)c1ccc(C(=O)Nc2ccccc2Br)cc1,-5,0,65*,-2
COc1ccc(-c2nc(NCCO)c3ncn(-c4ccccc4)c3n2)cn1,-1,0,73*,7
